Results published in PubChem BioAssay (NCI).
The panel holds about 79,000 compounds, 15% with a hit somewhere; the sample as a whole holds those more often. Active and inactive are the calls of the source. Cut-off read from the data, not from the text of the source: active = growth inhibition above about 70%; inactive = the rest.

Legend:
[1] = NCI Yeast Anticancer Drug Screen. Data for the rad50 strain (AID 155);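 note: 0% = growth of vehicle-only cultures of the same strain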; conditions: S. cerevisiae rad50 strain growth inhibition, active compounds read high
Outline: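 Cells are treated with compound, grown, and their growth is then scored against vehicle-only cultures of the same repair-deficient yeast strain.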

[2] = NCI Yeast Anticancer Drug Screen. Data for the mec2-1 strain (AID 157); conditions: S. cerevisiae mec2-1 strain, active compounds read high
Outline: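 Vehicle-treated cultures served as reference for growth inhibition of compound-exposed mec2-1 yeast.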

[3] = NCI Yeast Anticancer Drug Screen. Data for the sgs1 mgt1 strain (AID 161);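 note: 0% = growth of cultures given vehicle only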; conditions: S. cerevisiae sgs1 mgt1 strain, active compounds read high
Outline: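 Mutant yeast exposed to compound; growth scored against vehicle-only wells.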

[4] = NCI Yeast Anticancer Drug Screen. Data for the cln2 rad14 strain (AID 165);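 note: 0% = growth equal to vehicle treated cultures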; conditions: S. cerevisiae cln2 rad14 strain, active compounds read high
Outline: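 Each compound was tested on cln2 rad14 yeast. Inhibition of growth was calculated against vehicle-exposed controls.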

[5] = NCI Yeast Anticancer Drug Screen. Data for the bub3 strain (AID 167); conditions: S. cerevisiae bub3 mutant strain, active compounds read high
Outline: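 Part of a panel of yeast mutants defective in DNA damage repair or cell cycle regulation. Each strain is grown with compound, and inhibition is calculated relative to solvent-treated cultures.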

[6] = NCI Yeast Anticancer Drug Screen. Data for the mlh1 rad18 strain (AID 175); conditions: S. cerevisiae mlh1 rad18 strain growth inhibition, active compounds read high
Outline: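 Vehicle-treated cultures served as the reference for growth inhibition in a yeast strain carrying DNA damage repair alterations exposed to each compound.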

[7] = at 5.0 µM (retest, dose inferred, filed as 0.5)
[8] = at 50.0 µM (retest, dose inferred, filed as 5.0)

Measured: growth inhibition

O=[N+]([O-])c1ccc(CC(c2ccc([N+](=O)[O-])cc2)(c2ccc([N+](=O)[O-])cc2)c2ccc([N+](=O)[O-])cc2)cc1
inactive: [1]; [7] 2% | [1]; [8] -3% | [1]; at 50.0 µM 5.05% | [2]; [7] 1% | [2]; [8] 1% | [2]; at 50.0 µM 12.6% | [3]; [7] 1% | [3]; [8] -16% | [3]; at 50.0 µM -19.3% | [4]; [7] 5% | [4]; [8] -20% | [4]; at 50.0 µM 8.7% | [5]; [7] 5% | [5]; [8] 4% | [5]; at 50.0 µM 41% | [6]; [7] 0% | [6]; [8] 1% | [6]; at 50.0 µM 26.9%

COc1ccc(C2=Nc3cc(C)c(C)cc3NC(c3ccccc3)C2)cc1 (stereo not given)
inactive: [1]; [7] 11% | [1]; [8] 11% | [1]; at 50.0 µM 43.2% | [2]; [7] 7% | [2]; [8] 7% | [2]; at 50.0 µM 69.8% | [3]; [7] 21% | [3]; [8] 21% | [3]; at 50.0 µM 66.9% | [4]; [7] 1% | [4]; [8] 1% | [4]; at 50.0 µM 9.5% | [5]; [7] 35% | [5]; [8] 35% | [6]; [7] 19% | [6]; [8] 19% | [6]; at 50.0 µM 51%
active: [5]; at 50.0 µM 74.7%

Clc1ccc(Oc2nc(Cl)nc3[nH]ncc23)cc1
inactive: [1]; [7] 7% | [1]; [8] 35% | [1]; at 50.0 µM 38% | [2]; [7] 4% | [2]; [8] 58% | [2]; at 50.0 µM 30.6% | [3]; [7] 11% | [4]; [7] 8% | [4]; [8] 32% | [4]; at 50.0 µM -4.85% | [5]; [7] 7% | [5]; [8] 37% | [5]; at 50.0 µM 18.4% | [6]; [7] 10% | [6]; [8] 68% | [6]; at 50.0 µM 40.1%
active: [3]; [8] 78% | [3]; at 50.0 µM 72.9%

CCC/C(=N\NC(=S)N(C)C)c1ccccn1
active: [1]; [7] 89% | [1]; [8] 99% | [1]; at 50.0 µM 99.5% | [2]; [7] 97% | [2]; [8] 99% | [2]; at 50.0 µM 99.6% | [3]; [7] 88% | [3]; [8] 99% | [3]; at 50.0 µM 99.5% | [4]; [7] 80% | [4]; [8] 99% | [4]; at 50.0 µM 99.4% | [5]; [7] 85% | [5]; [8] 98% | [5]; at 50.0 µM 99.5% | [6]; [7] 94% | [6]; [8] 99% | [6]; at 50.0 µM 99.5%

N#CSCCl
active: [1]; at 50.0 µM 91.7% | [2]; [8] 75% | [2]; at 50.0 µM 92% | [3]; at 50.0 µM 93.8% | [4]; at 50.0 µM 91% | [5]; [8] 93% | [5]; at 50.0 µM 92.3% | [6]; [8] 87% | [6]; at 50.0 µM 92%
inactive: [1]; [7] 0% | [1]; [8] 42% | [2]; [7] 5% | [3]; [7] -2% | [3]; [8] 20% | [4]; [7] 1% | [4]; [8] 61% | [5]; [7] -4% | [6]; [7] 3%

CCOC(=O)N1C=C(C(=O)OC)C(c2ccccc2)C(C(=O)OC)=C1
inactive: [1]; [7] 4% | [1]; [8] 6% | [1]; at 50.0 µM -15.2% | [2]; [7] 0% | [2]; [8] 20% | [2]; at 50.0 µM -9.35% | [3]; [7] 5% | [3]; [8] 14% | [3]; at 50.0 µM -6.3% | [4]; [7] -5% | [4]; [8] 4% | [4]; at 50.0 µM 32.6% | [5]; [7] 8% | [5]; [8] 35% | [5]; at 50.0 µM -4.25% | [6]; [7] 2% | [6]; [8] 20% | [6]; at 50.0 µM 1.25%

Cc1ccc(SCc2nc3ccccc3c(C)[n+]2[O-])cc1
active: [1]; [8] 86% | [2]; [8] 86% | [3]; [8] 87% | [5]; [8] 76% | [6]; [8] 91%
inactive: [1]; [7] 2% | [1]; at 50.0 µM 32.6% | [2]; [7] 4% | [2]; at 50.0 µM 45.6% | [3]; [7] -7% | [3]; at 50.0 µM 55% | [4]; [7] 0% | [4]; [8] 53% | [4]; at 50.0 µM 38% | [5]; [7] -4% | [5]; at 50.0 µM 55.9% | [6]; [7] -7% | [6]; at 50.0 µM 56.7%

C/C(=N/NC(=O)c1ccccc1S(N)(=O)=O)C(CN1CCCCC1)C(C1=C(O)C2C=CC=CC2OC1=O)c1ccccc1 (stereo not given)
inactive: [1]; [7] 41% | [1]; [8] 41% | [2]; [7] 25% | [2]; [8] 25% | [3]; [7] 19% | [3]; [8] 19% | [4]; [7] 8% | [4]; [8] 8% | [5]; [7] 31% | [5]; [8] 31% | [6]; [7] 22% | [6]; [8] 22%
active: [1]; at 50.0 µM 89.7% | [2]; at 50.0 µM 91.4% | [3]; at 50.0 µM 91% | [4]; at 50.0 µM 88.8% | [5]; at 50.0 µM 88.8% | [6]; at 50.0 µM 88%

CCOC(=O)C1=C(C)Oc2cc3c(cc2C1c1cc(OC)c(OC)c(OC)c1)OCO3 (stereo not given)
active: [4]; [8] 89% | [5]; [8] 94% | [6]; [8] 83%
inactive: [1]; [7] 8% | [1]; [8] 40% | [1]; at 50.0 µM 54.6% | [2]; [7] 11% | [2]; [8] 64% | [2]; at 50.0 µM 28.9% | [3]; [7] -1% | [3]; [8] 37% | [3]; at 50.0 µM 47.3% | [4]; [7] 11% | [4]; at 50.0 µM 19.1% | [5]; [7] 36% | [5]; at 50.0 µM 55.6% | [6]; [7] 12% | [6]; at 50.0 µM 45.8%

Oc1c(Cl)cc(Cl)cc1C=NCCSc1ccc(Cl)cc1
inactive: [1]; [7] 33% | [2]; [7] 30% | [3]; [7] 27% | [4]; [7] 23% | [5]; [7] 45% | [6]; [7] 49%
active: [1]; [8] 99% | [1]; at 50.0 µM 92.2% | [2]; [8] 99% | [2]; at 50.0 µM 93.8% | [3]; [8] 99% | [3]; at 50.0 µM 94.8% | [4]; [8] 99% | [4]; at 50.0 µM 93.2% | [5]; [8] 99% | [5]; at 50.0 µM 93.9% | [6]; [8] 99% | [6]; at 50.0 µM 92.7%
